This excerpt belongs to a sample that is enriched for hits.
Pf Dd2 growth – Plasmodium falciparum Dd2 growth inhibition; P. falciparum Dd2 growth, SYBR Green, 72 h; Potency, µM (titrated, usually from 28.9 µM), inactives show at the top dose activity, negative = inhibition, usual class: inhibitors; hit rate 4.3% among 120,000; AID 1347417; active = well fitted inhibition curve with a large enough effect;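 also: plate controls were DMSO vehicle for no effect and reference drug for full effect; nearly all actives have a fitted effect of over 65% in size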
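Readout: SYBR Green fluorescence, 485 nm excitation, 535 nm emission, after ~16 h lysis at 37C. Before that, Dd2-infected red cells (2.5% hematocrit) grew 72 h with compound, 29 uM top final concentration.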
Numbers without * were called inactive; i = inactive; [ ] = dose if it differs, or a comment. Potency is read from the fitted curve at half-maximal effect.

SMILES | Pf Dd2 growth
CC(C)NC(=O)C[C@@H]1C[C@H]2O[C@H](CNC(=O)NC3CCC3)[C@@H](O)[C@H]2O1 | -25.0%[44.1 µM]
O=C1NC(=NC2CCCC2)C2(CCN([S+](=O)([O-])c3ccccc3)C2)N1c1cc(F)cc(F)c1 (configuration not stated) | -13.7%
O=C1N(C2CCCCC2)C[C@H]2CN(Cc3cccc(Cl)c3)CCN12 | -8.1%[44.1 µM]
COCCc1noc(-c2nc(-c3ccc4c(c3)OCO4)no2)n1 | i
CCCOCc1cc(CN2CCN(c3cccc(Cl)c3)CC2)c(O)c2ncccc12 | 3.16µM*
CCOC(=O)C1=C(C)N=C2SC=C(CC(=O)N(C)CC)N2C1c1cccc([N+](=O)[O-])c1 (configuration not stated) | -12.6%
Cc1cc2c(c(=O)n(-c3ccc(F)cc3)c(=O)n2CC(=O)Nc2ccccc2C(F)(F)F)n1C | 40.5%
O=C(c1ccc2c(Cl)c3c(nc2c1)CCCC3)N1CCN(c2ccccc2)CC1 | -16.4%
CN1CCC(N2CCN(C(=O)CCC3CCCCC3)CC2)C1=O (configuration not stated) | 1.7%
Cc1noc(C)c1-c1cc(-c2ccccc2F)cn2cncc12 | 7.08µM*
N#Cc1nc(-c2ccc(COc3ccccc3)o2)oc1N1CCCCC1 | 58.6%[0.594 µM]
Cc1ccc(Cn2cc(S(=O)(=O)c3ccccc3)c(=O)c3cc(F)c(N4CCOCC4)cc32)cc1 | 10µM*
c1ccc(Nc2cc3c(cn2)CN(Cc2ccn[nH]2)CCN3)cc1 | i
Cc1ccccc1CSc1cn(CC(=O)N2CCCCCC2)c2ccccc12 | -25.7%
CCOC(=O)c1cccc(Nc2cc(-c3ccccc3)ncn2)c1 | 6.2%
Cc1nc2c(c(C)nn2-c2ccccc2)c(C)c1CCC(=O)NCc1ccccc1 | -27.3%
CC[C@@]1(O)CCN(C(=O)c2cccc(OCc3cccc(F)c3)c2)C[C@H]1O | -1.3%
CN1c2cc(C(=O)NCc3ccc(Cl)cc3)ccc2C(=O)N2CCCCC21 (configuration not stated) | i
CCOc1ccc(Nc2nc(C)c(NC(=O)c3cccc(OC)c3)c(Nc3ccc(OCC)cc3)n2)cc1 | -10.6%
COc1cccc(C(=O)NC2CCN(c3cc(C(F)(F)F)nc(C)n3)CC2)c1OC | 11.2µM*
Cc1noc(-c2ccc(N3CCC(CN4CCCC4=O)CC3)nc2)n1 | i
Cc1cnc(C(=O)NC2C[C@H]3CC[C@@H](C2)N3C(=O)c2cnccc2C)cn1 (some centres not stated) | 0.0%
Cc1noc(C)c1-c1cc2c(cc(-c3ccccc3)n2C)c(N2CCOCC2)n1 | -23.3%[44.1 µM]
COc1cc(OC)c(C2C(C(=O)Nc3ccccc3)=C(C)Nc3ncnn32)cc1OC (configuration not stated) | 3.9%
CCOCC(=O)N1CCC2(CC1)CC(N(Cc1ccc(F)cc1)C1CC1)CCO2 (configuration not stated) | -32.6%
SMILES | Pf Dd2 growth
Cc1nn(C)c2nc(N3CCCCC3CN3CCOCC3)sc12 (configuration not stated) | -0.3%
O=C1c2ccccc2-c2onc3c(N4CCN(C5CCCCC5)CC4)cc(NCCO)c1c23 | 5.01µM*
CC(C)(C)c1cc(C(=O)NCCc2ccc(Cl)cc2)nn2cccc12 | -6.4%
COc1ccc(CCNC(=O)c2cc(=O)c3cc(C)cc(C)c3o2)cc1OC | 6.7%
CC(C)OCCCNC(=O)CCCn1c(SCC(=O)c2ccc(F)cc2)nc2c(sc3ccccc32)c1=O | -8.4%
O=C(COc1ccc(-c2nnc3n2CCCC3)cc1)N1CCN(c2ccc(F)cc2)CC1 | 3.16µM*
O=C(Cn1c2ncccc2c(=O)n1-c1ccccc1)NCc1ccccc1 | -10.9%
Cc1ccc(C)c(CN2C(=O)c3ccccc3Sc3ccc(C(=O)NCc4ccco4)cc32)c1 | 11.2µM*
COc1ccc(-c2cc(C[C@H]3CNCC[C@H]3CC(=O)N3CCN(c4ccccc4)CC3)no2)cc1 | -7.3%
c1cncc(-c2ccnc(NCCCN3CCCc4ccccc43)n2)c1 | 11.2µM*
O=C(COc1ccccc1)NC[C@H]1COCc2nc3cccnc3n21 | i
O=C(c1cccnc1)N1CC[C@H](c2nnc(Cc3ccccc3)o2)C1 | 4.1%[44.1 µM]
NC(=O)C1(c2nc(-c3ccncc3)nn2-c2ccc3c(c2)OCCO3)CC1 | -13.8%
CCCNC(=O)CC1Sc2ncccc2N(CC)C1=O (configuration not stated) | i
CN(CC(=O)N1CCc2c(c(-c3nncn3Cc3ccccc3)nn2C)C1)S(=O)(=O)c1cnc[nH]1 | -14.6%
Cc1ccccc1C(=O)NC1CCN(c2cc(C(F)(F)F)ncn2)CC1 | -22.5%
COCCNC(=O)C1COC2(CCN(C(=O)c3ccc(OC)cc3)CC2)N1C(=O)c1cccc(C)c1 (configuration not stated) | -11.7%
COCCN1C(=O)c2ccccc2C(C(=O)Nc2ccc(C)cc2Cl)C12CCCC2 (configuration not stated) | i
CN(C)c1ccc(C(=O)N[C@H]2CC(C)(C)[C@@H]3C[C@@](C)(O)CC[C@]23CCC(=O)NC2CC2)cc1 | i
COc1ccc2cc(C(=O)NCC(=O)N3CCCCCCNC(=O)CC3c3ccccc3)[nH]c2c1 (configuration not stated) | 14.1µM*
CCOc1ccc(S(=O)(=O)c2cn(Cc3ccccc3C)c3ccc(OC)cc3c2=O)cc1 | 4.47µM*
COc1ccc(CN[C@H]2C[C@@H](Cc3cc(CN4CCOCC4)on3)C2(C)C)cc1 | -29.0%[44.1 µM]
COc1ccc(CNC(=O)CCc2nc3cccnc3n2Cc2ccc(OC)cc2)cc1 | -3.7%
Cc1ccc(C(=O)N2CCN(C3CCN(CCc4ccccc4)C3=O)CC2)cc1F (configuration not stated) | 10µM*
Cc1ccccc1CN1C(=O)c2ccccc2Sc2ccc(C(=O)OCc3ccco3)cc21 | 8.91µM*
SMILES | Pf Dd2 growth
Cc1cc(Cl)ccc1OCCN1CCN(CC2(O)CCCNC2)CC1 (configuration not stated) | 8.91µM*
O=C1Cc2c(-c3ccccc3Cl)n[nH]c2CN1Cc1ccccn1 | 8.1%[44.1 µM]
COCCNC(=O)CCSc1nc(-c2ccc(OC)cc2)cc(C(F)(F)F)n1 | i
COc1ccccc1CN1CC[C@H]2COC(=O)N2c2cc(C)ccc2C1 | -21.1%[44.1 µM]
O=C(Cn1ccn2nc(-c3ccc(F)cc3)c(CO)c2c1=O)NCc1ccccc1Cl | i
CCOC(=O)C1CCN(C(=O)c2ccc3c(c2)sc2nc(-c4ccc(OC)cc4)cn23)CC1 | i
Cc1nc2c(c(-c3ccc(Cl)cc3)n1)CN([S+](=O)([O-])c1c(C)noc1C)CC2 | i
COCC(=O)Nc1ccc([C@@H](O)[C@H]2COCC(=O)N2Cc2ccccc2F)cc1 | -15.3%[44.1 µM]
O=C(NCCOc1ccccc1)c1cnc2n1CCN(Cc1ccccc1O)CC2 | 0.6%[44.1 µM]
CN(C)c1cccc(C(=O)NC2CCCN(c3cc(-c4ccccc4)[nH]n3)C2)c1 (configuration not stated) | -0.5%
COc1ccc(-c2nc(C)nc3c2CN(C(=O)c2ccc(C)cc2)CC3)cc1 | -12.5%
CCN(CC)CCOC(=O)c1ccc(NC(=O)CSc2cc(=O)n(CC)c3ccccc23)cc1 | 88.6%
COc1ccc(C(=O)N2CCC(c3n[nH]c(=O)n3Cc3ccc(F)cc3)CC2)cc1 | i

Source: PubChem BioAssay (National Center for Advancing Translational Sciences (NCATS))
